Compound activity: PubChem, Broad Institute
Tgondii IFNg: blocks Toxoplasma gondii growth in the presence of IFN-gamma; Toxoplasma gondii growth in IFN-gamma-treated host cells; active compounds read low; activity change, negative = inhibition, % (test concentration not listed); actives 3.8% (n = 69,000); in the data active means activity change below about -70%, passing the limit was not always enough;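 further: host cells are HeLa cells infected with Toxoplasma gondii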
Each line names hits and unclear results; the compound was inactive in the other large screens; ! = repeats disagree. Many of the other results were omitted from the sample, so hits are more common in it than they were.

C=CCn1c(=O)c(-c2nc(-c3cccc(F)c3)no2)c(O)c2ccccc21	none
CNc1cc(-c2ccccc2OCCn2ccnc2)c2cc[nH]c2n1	none
CCc1ccc(S(=O)(=O)N2CCC3(CCCN(c4ccccn4)C3)C2)cc1 (stereo unspecified)	none
Cc1cc(N(C)Cc2cc(C(C)(C)C)n[nH]2)nc(-c2cccnc2)n1	none
O=C(O)c1ccc(C2CCN(C(=O)c3cccc(-c4ncc[nH]4)c3)C2)cc1 (stereo unspecified)	none
COc1ccc(NC(=O)N2CCC3(CC2)NC(=O)c2ccc(Cl)cc2N3C)c(C)c1	none
CN(C)C1CCN(S(=O)(=O)c2cccc(F)c2)C(C(=O)O)C1 (stereo unspecified)	none
Cc1ccc(/C=N/NC(=O)c2ccccc2Oc2ccccc2)o1	none
O=C(CN(C(=O)CCC(=O)Nc1ccccn1)c1ccccc1F)NCCc1ccccc1	none
CN(C)C(=O)c1cnn(C2CCNC2)c1 (stereo unspecified)	none
CN(CCCc1cnn(C)c1)Cc1cc2ccc(F)cc2[nH]c1=O	none
Cc1nn(C)c(C)c1NC(=O)c1cccc(CN(C)Cc2ccno2)c1	none
Cc1nc(-c2ccc(F)cc2)nc2c1CCN(c1cnccn1)CC2	none
COc1ccc(NC(=O)CN2C(=O)CCc3cc(S(=O)(=O)N4CCCCC4)ccc32)cc1OC	none
COc1ccccc1OCC(=O)N(C)Cc1cn[nH]c1-c1ccc(F)cc1	none
Cc1nc(N2CCOCC2)nc2c1COCC21CCN(c2ncc(F)cn2)C1 (stereo unspecified)	none
COc1ccc(F)c(-c2cncc(C(=O)N3CCOCC3)n2)c1	none
CCOC(=O)C1=C(N)Oc2ccc(Br)cc2[C@H]1[C@H](C#N)C(=O)OCC	Tgondii IFNg -74.7
CCCC(=O)Nc1ccc2c(c1)C(=O)N(C)C[C@@H](OC)[C@H](C)CN(C(=O)c1ccccn1)[C@H](C)CO2	none
Cc1ccc(Cl)cc1N(CC(=O)Nc1c(F)cccc1F)S(C)(=O)=O	Tgondii IFNg -76
CC(C)COC1C2CCC1N(Cc1ccc(F)cc1)C2 (stereo unspecified)	none
Cc1ccc(SCC(=O)c2ccc(Br)cc2)cc1	none
COc1cc(C(=O)NCCCn2ccnc2C)nc(OC)n1	none
CCCCCCSc1ncc(C#N)c(N)n1	none
Cc1ccc(S(=O)(=O)Nc2ccc(-c3nc4ccccc4[nH]3)cc2)cc1	Tgondii IFNg -81.0
O=C(O)CNS(=O)(=O)c1ccc(-c2ccccc2)cc1	none
CCCn1ccnc1CN(C)Cc1ccc(-n2cccn2)cc1	none
COc1ccc(Cl)cc1NC(=O)Nc1cc(C)nc2ccccc12	Tgondii IFNg -86
Cc1ccc(C2(O)CCN(C(=O)CCc3cc(=O)[nH]o3)CC2)nc1	none
OC(CCCN1CCC(O)(c2ccc(Cl)cc2)CC1)c1ccc(F)cc1 (stereo unspecified)	none
CC12C(=O)OC(=O)C1(C)C1CCC2O1 (stereo unspecified)	Tgondii IFNg -86
C[C@@H]1CN([C@@H](C)CO)S(=O)(=O)c2ccc(-c3ccc(F)cc3)cc2O[C@@H]1CN(C)Cc1ccccc1C(=O)O	none
Cn1c2ccccc2c2c3c(c4c5ccccc5n(CCC#N)c4c21)CNC3=O	none
N#Cc1c(N)nc(Sc2ccc(Cl)cc2)c(C#N)c1-c1ccccc1	Tgondii IFNg -92
O=C(NCCc1csc(-c2ccc(Cl)cc2)n1)c1cccc(F)c1	none
COc1ccc(Cc2nnc(NC(=O)CC(C)C)s2)cc1	none
CC(=O)N1CCC(C(=O)N2CCc3cc(-c4csc(C5CC5)n4)ccc32)CC1	none
Cn1cc(-c2csc(NC(=O)c3cnc(-c4ccc(Cl)cc4)nc3)n2)cn1	none
CC(=O)[C@H]1[C@H](C#N)C[C@H]2[C@@H]3CC=C4C[C@@H](O)CC[C@]4(C)[C@H]3CC[C@@]21C	Tgondii IFNg -84.4
COc1ccc(C(=O)NCCc2csc(-c3cccc(F)c3)n2)cc1	none
CCC(=O)OCC(=O)[C@@]1(OC(=O)CC)[C@@H](C)C[C@H]2[C@@H]3CCC4=CC(=O)C=C[C@]4(C)[C@@]3(Cl)[C@@H](O)C[C@@]21C	Tgondii IFNg -74!
O=C(O)CC1COCCN1C(=O)c1ccc(NC(=O)C2CCC2)cc1 (stereo unspecified)	none
c1cc(-c2nccn2CCCc2nn[nH]n2)cc(-n2cccn2)c1	none
CNC(=O)[C@H]1C[C@@H]2OCC[C@@H]2N(Cc2ccco2)C1	none
CC1=CC(C)(C)N(C(=O)c2ccccc2)c2ccc(OC(=O)c3ccccc3)cc21	none
Cc1cccc(NC(=O)C(=O)NCCc2csc(-c3ccc(Cl)cc3)n2)c1	none
O=C(O)Cn1c2c(c3ccccc31)CCC2	Tgondii IFNg -92.0
COc1ccc(CNC(=O)c2nc(-c3ccc(C)cc3)n3c2CCCCC3)cc1	none
COCc1nnc(NC(=O)c2cccc(Cn3cccn3)c2)s1	none
Cc1nccn1CC1(O)CCN(C(=O)c2cc3c(s2)CCCC3)CC1	none
CO[C@H]1CN(C)C(=O)c2ccc(NC(=O)Nc3cc(F)ccc3F)cc2OC[C@@H](C)N(C(=O)c2ccccn2)C[C@@H]1C	Tgondii IFNg -88
COc1ccc(C(O)C(=O)NCc2nn(C)c3ccc(C)cc23)cc1 (stereo unspecified)	none
CCCOC(=O)N1CCC(c2nn(C)c(=O)n2Cc2ccccc2)CC1	none
CCOc1ccnc(N2CCN(CC(=O)NC(C)C)CC2)n1	none
CC1CC(C)(C)N2C(=O)C(=O)c3cc(OC(=O)c4ccccc4)cc1c32 (stereo unspecified)	Tgondii IFNg -96
Cc1nc(C)c(C(=O)N2CCC(CC(=O)NC(C)c3ccccc3)CC2)s1 (stereo unspecified)	none
O=C(c1cscn1)N1CCCC(n2nnc3cc(C(F)(F)F)ccc32)C1 (stereo unspecified)	none
O=C(C1CC1)N1CCc2cc(-c3csc(C4CC4)n3)ccc21	Tgondii IFNg -112.5
O=C(NCc1ccc(F)cc1)N1CCC2(CC1)Nc1cc(F)ccc1-n1cccc12	none
CN1CCCc2ccc(NC(=O)CCc3ccc(S(=O)(=O)N(C)C)cc3)cc21	none
CN1C[C@@H]2CCN(C(=O)NCc3ccccc3)CC[C@H]2S1(=O)=O	none
NC(=O)CN1CCC=C(CNC(=O)COc2ccccc2)C1	none
CC(C)Oc1ccc(CNC(=O)c2nc(N3CCOCC3)c3ccccc3n2)cc1	Tgondii IFNg -79
Clc1cccc(Cl)c1Cn1ccnc1	none
CCCCOc1ccc(CC(=O)NO)cc1	Tgondii IFNg -100.1!
CCCC#Cc1ccc2c(c1)O[C@H](CN(C)Cc1ccccn1)[C@@H](C)CN([C@H](C)CO)S2(=O)=O	none
CCOc1ccc(NC(=O)c2c(O)c3ccccc3n(CC)c2=O)cc1	none
CCS(=O)(=O)N1CCC2(CC1)Nc1cc(OC)ccc1-n1cccc12	none
CN1C(=O)CCCC12CCCN(C(=O)CCc1ccccc1)C2 (stereo unspecified)	none
O=C(Cn1ncc2c(N3CCN(c4ccccn4)CC3)ncnc21)NCc1cccnc1	none
O=C(NC1CCCC1)N1CC[C@H]2CN(Cc3ccc(Cl)cc3)S(=O)(=O)[C@@H]2CC1	Tgondii IFNg -89.3
O=C(Nc1cccc(-c2nc3ccccc3o2)c1)c1ccccc1	none
CCS(=O)(=O)N1CCO[C@H]2[C@@H](OCc3ccccn3)CC[C@H]21	none
CC(C)CN(CC(C)C)C(=O)c1cc2cccnc2n(Cc2ccccc2F)c1=O	none
